# Experimental data: PubChem BioAssay (Tox21)
# Records with an inconclusive call do not appear. The source made the active and inactive calls. The call rests on the fitted dose curve; in most records, active means well fitted activation curve with a large enough effect in the signal ratio in the repeat runs, with a control signal flat (not every such curve was filed as active); inconclusive means weak or mixed curves; inactive means flat fitted curve, though single readings scatter; the % refers to the signal ratio.
# Assay: qHTS assay for small molecule activators of the heat shock response signaling pathway (AID 743210)
# Conditions: HeLa HSE-bla reporter, beta-lactamase ratio, 5 h; series mostly up to 62.6 µM
# Text: U.S. Tox21 Program National Center for Advancing Translational Sciences [NCATS] NIH Chemical Genomics Center [NCGC] U.S. Environmental Protection Agency [EPA] National Institutes of Environmental Health Sciences [NIEHS] National Toxicology Program [NTP] U.S. Food and Drug Administration [FDA] Tox21 Assay Overview: Various chemicals, environmental and physiological stress conditions may lead to the activation of heat shock response/ unfolded protein response (HSR/UPR). There are three heat shock transcription factors (HSFs) (HSF-1, -2, and -4) mediating transcriptional regulation of the human HSR. To identify the compounds that activate HSR signaling, HSE-bla HeLa cell line (Invitrogen, Carlsbad, CA, USA) containing a beta-lactamase reporter gene under the control of the heat shock response elements was used to screen the Tox21 10K compound library.
# Tox21 Assay Protocol Summary: The CellSensor HSE-bla HeLa cells (Invitrogen, Carlsbad, CA, USA) were dispensed at 1500 cells/6uL/well into 1536-well black wall/clear bottom plates using a Multidrop combi (Thermo Fisher Scientific, Waltham, MA) dispenser. After the assay plates were incubated at 37 C and 5% CO2 overnight, 23 nL of compounds dissolved in DMSO, positive controls or DMSO only was transferred to the assay plate by a Pintool station (Kalypsys, San Diego, CA). The plates were incubated at 37 C for 5 h. After 1 uL of LiveBLAzerTM B/G FRET substrate was added using a Flying Reagent Dispenser (Beckman Coulter, Indianapolis, IN, USA), the plates were incubated at room temperature for 2.5 h, and fluorescence intensity was measured by an Envision plate reader (PerkinElmer, Shelton, CT).
row,SMILES,outcome
1,COc1ccc(C2CNC(=O)C2)cc1OC1CCCC1 (stereo not given),inactive
2,COCCOCCOCCOCCO,inactive
3,Cc1ccsc1/C=C/C1=NCCCN1C,inactive
4,N[C@@H](CCC(=O)Nc1ccc([N+](=O)[O-])cc1)C(=O)O,inactive
5,CCCCCCOC(=O)CC,inactive
6,Cc1cccc(C)c1OCC(C)N (stereo not given),inactive
7,CCCCCCCCCCCCCC,inactive
8,C[C@@H]1O[C@@H](O[C@@H]2[C@@H](O)[C@H](OCCc3ccc(O)c(O)c3)O[C@H](CO[C@@H]3O[C@H](CO)[C@@H](O)[C@H](O)[C@H]3O)[C@H]2OC(=O)/C=C/c2ccc(O)c(O)c2)[C@H](O)[C@H](O)[C@H]1O,inactive
9,CC1=C(C(=O)O)N2C(=O)[C@@H](NC(=O)[C@H](N)c3ccc(O)cc3)[C@H]2SC1,inactive
10,CCN(C)C(=O)Oc1cccc([C@H](C)N(C)C)c1,inactive
11,ClCCCl,inactive
12,CC/C=C\CC1=C(C)CCC1=O,inactive
13,C[C@H](N)[C@H](O)c1cccc(O)c1,inactive
14,O=C(O)c1cc(Br)c(O)c(Br)c1,inactive
15,OC[C@H](Cc1cccc(O)c1)[C@H](CO)Cc1cccc(O)c1,inactive
16,Cc1cc(Cl)c(C)cc1Cl,inactive
17,COc1cc2c(cc1OC)[C@@H]1CC(=O)[C@@H](CC(C)C)CN1CC2,inactive
18,Nc1nnc(-c2cccc(Cl)c2Cl)c(N)n1,inactive
19,O=C(O)c1cc(Cl)cc([N+](=O)[O-])c1Cl,inactive
20,O=C(O)Cc1cn(-c2ccccc2)nc1-c1ccc(Cl)cc1,inactive

row,SMILES,outcome
1,O=C1CCCC(=O)O1,inactive
2,CCCCC(CC)COCCO (stereo not given),inactive
3,CC(S)C(=O)NCC(=O)O (stereo not given),inactive
4,CC(=O)Nc1ccc(S(=O)(=O)Cl)cc1,inactive
5,COCCOCCOCCOCCOCCO,inactive
6,O=C(OCC(COC(=O)c1cccnc1)(COC(=O)c1cccnc1)COC(=O)c1cccnc1)c1cccnc1,inactive
7,CCCCCCCC/C=C\CCCCCCCC(=O)OCCCC,inactive
8,CCCCCCCCOS(=O)(=O)O,inactive
9,COc1ccc(S(=O)(=O)N2c3ccc(Cl)cc3[C@@](O)(c3ccccc3Cl)[C@H]2C(=O)N2CCC[C@@H]2C(N)=O)cc1OC,inactive
10,CCC(C=O)CC,inactive
11,Cc1cc2cc3c(C)cc(=O)oc3c(C)c2o1,inactive
12,COc1cc2c(cc1OC)C(=O)CC2,inactive
13,CC(N)C(=O)OC(C)(C)Cc1ccc(Cl)cc1 (stereo not given),inactive
14,CC(=O)Nc1cccc(C)c1,inactive
15,CCc1ccc(C=O)cc1,inactive
16,OCCN(CCO)c1cccc(Cl)c1,inactive
17,Cc1ccc2c(c1)OCC(=O)CO2,inactive
18,CC1COc2ccccc2N1 (stereo not given),inactive
19,C=C(C)C1CCC(C)(O)CC1 (stereo not given),inactive
20,C=C(C)C(=O)OCCNC(C)(C)C,inactive
